In PubChem BioAssay (Tox21):
Inconclusive results are not listed. Activity calls are given as the source filed them. Unless noted, calls follow the shape of the dose curve; as a rule, active = well fitted curve in the direction sought with a large enough effect in the repeat runs; inconclusive = weak or mixed curves; inactive = no such curve, though single readings can be large; an effect the other way counts as inactive or inconclusive.

Assays:
[1] = qHTS assay to identify aromatase inhibitors - cell viability counter screen (AID 743084);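 also: cells stimulated with testosterone during compound exposure; nearly all actives have a fitted effect of over 55% in size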
[2] = target: Aryl hydrocarbon receptor (Homo sapiens) (UniProt P35869); test: qHTS assay to identify small molecule that activate the aryl hydrocarbon receptor (AhR) signaling pathway (AID 743085); also: nearly all actives have a fitted effect of over 15% in size; also: potency is read from the fitted curve at half-maximal effect;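 as to activation: HG2L7.5c1 human HepG2 liver cells with stably integrated DRE-driven firefly reporter; series mostly up to about 70 µM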
Chain of Aryl hydrocarbon receptor (Homo sapiens) (P35869 whole entry, looked up): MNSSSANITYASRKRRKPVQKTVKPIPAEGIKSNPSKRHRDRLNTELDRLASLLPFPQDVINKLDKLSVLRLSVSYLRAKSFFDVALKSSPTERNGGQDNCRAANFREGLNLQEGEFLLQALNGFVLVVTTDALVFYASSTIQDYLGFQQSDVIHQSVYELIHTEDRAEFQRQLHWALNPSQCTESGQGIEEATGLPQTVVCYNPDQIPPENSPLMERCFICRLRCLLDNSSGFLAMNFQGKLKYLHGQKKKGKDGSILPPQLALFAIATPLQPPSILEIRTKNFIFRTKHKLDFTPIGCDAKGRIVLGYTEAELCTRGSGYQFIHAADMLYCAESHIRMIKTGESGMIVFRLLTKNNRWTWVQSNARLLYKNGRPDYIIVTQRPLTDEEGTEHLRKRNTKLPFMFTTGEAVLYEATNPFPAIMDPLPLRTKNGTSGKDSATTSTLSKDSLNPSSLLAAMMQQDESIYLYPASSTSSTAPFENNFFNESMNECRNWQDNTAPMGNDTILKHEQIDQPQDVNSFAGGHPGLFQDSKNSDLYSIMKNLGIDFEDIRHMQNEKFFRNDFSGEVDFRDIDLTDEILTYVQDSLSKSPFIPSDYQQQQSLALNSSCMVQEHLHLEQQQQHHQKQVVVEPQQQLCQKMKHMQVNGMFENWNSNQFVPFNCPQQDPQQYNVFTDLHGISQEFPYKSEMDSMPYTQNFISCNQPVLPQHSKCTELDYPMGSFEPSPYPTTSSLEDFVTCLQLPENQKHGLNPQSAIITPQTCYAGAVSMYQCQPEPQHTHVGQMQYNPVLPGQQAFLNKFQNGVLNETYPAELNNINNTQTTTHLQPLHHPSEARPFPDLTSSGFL
Outline: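 HepG2 cells (HG2L7.5c1) stably carrying a firefly luciferase reporter driven by 20 dioxin responsive elements were exposed to compound for 24 h at 37C after a 5 h settling period; luminescence rise (ONE-Glo) indicated activation.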

[3] = qHTS assay to identify small molecule that activate the aryl hydrocarbon receptor (AhR) signaling pathway - cell viability counter screen (AID 743086);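 also: HepG2 liver cells carrying the AhR DRE luciferase reporter; series mostly up to about 70 µM; nearly all actives have a fitted effect of over 45% in size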
Outline: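 HepG2-AhR-luc (HG2L7.5c1) cells, 4000/well, treated 24 h at 37 C with compound; viability measured as CellTiter-Fluor fluorescence after 30 min in the same wells as the luciferase read.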

[4] = target: Peroxisome proliferator-activated receptor gamma (Homo sapiens) (UniProt P37231); test: qHTS assay to identify small molecule agonists of the peroxisome proliferator-activated receptor gamma (PPARg) signaling pathway (AID 743094; active = well fitted activation curve with a large enough effect in the signal ratio in the repeat runs, not every such curve was filed as active; the % refers to the signal ratio)
Chain of Peroxisome proliferator-activated receptor gamma (Homo sapiens) (P37231 whole entry, looked up): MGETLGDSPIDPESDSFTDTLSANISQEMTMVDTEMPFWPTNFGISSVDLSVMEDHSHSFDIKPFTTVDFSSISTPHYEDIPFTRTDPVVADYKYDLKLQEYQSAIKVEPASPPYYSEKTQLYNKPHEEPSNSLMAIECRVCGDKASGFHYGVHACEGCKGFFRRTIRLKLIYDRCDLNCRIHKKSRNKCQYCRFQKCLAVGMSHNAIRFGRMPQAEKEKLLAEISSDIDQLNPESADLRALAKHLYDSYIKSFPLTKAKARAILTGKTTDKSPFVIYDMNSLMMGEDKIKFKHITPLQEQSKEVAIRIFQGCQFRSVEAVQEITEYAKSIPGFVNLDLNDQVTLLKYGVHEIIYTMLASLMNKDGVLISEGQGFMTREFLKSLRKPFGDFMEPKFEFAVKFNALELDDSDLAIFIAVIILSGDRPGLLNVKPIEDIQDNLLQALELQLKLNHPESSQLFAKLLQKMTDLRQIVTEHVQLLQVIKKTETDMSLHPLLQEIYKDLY
Outline: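 Quantitative HTS agonist mode: stable HEK293H line with UAS-beta-lactamase reporter under PPARg control, 17 h compound exposure at 37C, fluorescence after 1 h FRET substrate loading at room temperature.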

[5] = target: Peroxisome proliferator-activated receptor gamma (Homo sapiens) (UniProt P37231); test: qHTS assay to identify small molecule antagonists of the peroxisome proliferator-activated receptor gamma (PPARg) signaling pathway (AID 743191; calls by dose curve; also: series mostly up to about 63 µM; nearly all actives have a fitted effect of over 30% in size)
Outline: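 GeneBLAzer PPARg UAS-bla HEK293H cells, 5 h post-plating, exposed to compounds 17 h at 37C. LiveBLAzer B/G FRET substrate added for 1 h at room temperature; beta-lactamase reporter read by fluorescence intensity.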

[6] = qHTS assay to identify small molecule antagonists of the peroxisome proliferator-activated receptor gamma (PPARg) signaling pathway - cell viability counter screen (AID 743194); also: nearly all actives have a fitted effect of over 55% in size
Outline: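 Cytotoxicity counter screen in PPARg-bla HEK293H cells, same wells as reporter assay. Compounds plus 50 nM rosiglitazone (final) for 17 h at 37 C, then viability read by CellTiter-Glo luminescence.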

[7] = qHTS assay for small molecule agonists of the antioxidant response element (ARE) signaling pathway (AID 743202; active = well fitted activation curve with a large enough effect in the signal ratio in the repeat runs, not every such curve was filed as active; the % refers to the signal ratio)
Outline: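 ARE-bla HepG2 cells (beta-lactamase reporter under the antioxidant response element), plated 5 hours, then exposed to compounds 16 hours at 37 C. LiveBLAzer B/G FRET substrate added for 2 hours at room temperature; fluorescence intensity read.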

[8] = qHTS assay for small molecule agonists of the antioxidant response element (ARE) signaling pathway - cell viability counter screen (AID 743203; calls by dose curve; also: nearly all actives have a fitted effect of over 55% in size)
Outline: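 Seeded at 2,000 cells/well, ARE-bla HepG2 cells were incubated 5 hrs before compound addition. After 16 hrs of treatment at 37C with 5% CO2, CellTiter-Glo reagent was added and luminescence read 30 min later.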

[9] = qHTS assay for small molecule activators of the heat shock response signaling pathway (AID 743210; active = well fitted activation curve with a large enough effect in the signal ratio in the repeat runs, with a control signal flat, not every such curve was filed as active; the % refers to the signal ratio; also: series mostly up to about 63 µM)
Outline: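 HSE-bla HeLa cells (beta-lactamase reporter under heat shock response elements), plated overnight, then exposed to compounds 5 h at 37 C; LiveBLAzer B/G FRET substrate added, 2.5 h at room temperature, fluorescence intensity read.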

[10] = qHTS assay to identify small molecule agonists of the peroxisome proliferator-activated receptor delta (PPARd) signaling pathway - cell viability counter screen (AID 743211); also: nearly all actives have a fitted effect of over 55% in size
Outline: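 PPARd-bla HEK293H cells (UAS-beta-lactamase reporter) were treated with compounds for 17 h at 37 C. Viability was then read in the same wells by CellTiter-Glo luminescence after 30 min at room temperature.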

[11] = qHTS assay to identify small molecule antagonists of the peroxisome proliferator-activated receptor delta (PPARd) signaling pathway - cell viability counter screen (AID 743213); also: nearly all actives have a fitted effect of over 50% in size
Outline: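 HEK293H PPARd UAS-bla cells, 5 h pre-incubation, compound + L165041 300 nM final, 17 h 37 C; B/G FRET substrate 2 h RT; then CellTiter-Glo 30 min RT, luminescence.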

[12] = target: Peroxisome proliferator-activated receptor delta (Homo sapiens) (UniProt Q03181); test: qHTS assay to identify small molecule antagonists of the peroxisome proliferator-activated receptor delta (PPARd) signaling pathway (AID 743215; active = well fitted inhibition curve with a large enough effect in the signal ratio in the repeat runs, not every such curve was filed as active; the % refers to the signal ratio;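 also: cells stimulated with agonist L165041 at 300 nM final during compound exposure; series mostly up to about 62 µM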)
Chain of Peroxisome proliferator-activated receptor delta (Homo sapiens) (Q03181 whole entry, looked up): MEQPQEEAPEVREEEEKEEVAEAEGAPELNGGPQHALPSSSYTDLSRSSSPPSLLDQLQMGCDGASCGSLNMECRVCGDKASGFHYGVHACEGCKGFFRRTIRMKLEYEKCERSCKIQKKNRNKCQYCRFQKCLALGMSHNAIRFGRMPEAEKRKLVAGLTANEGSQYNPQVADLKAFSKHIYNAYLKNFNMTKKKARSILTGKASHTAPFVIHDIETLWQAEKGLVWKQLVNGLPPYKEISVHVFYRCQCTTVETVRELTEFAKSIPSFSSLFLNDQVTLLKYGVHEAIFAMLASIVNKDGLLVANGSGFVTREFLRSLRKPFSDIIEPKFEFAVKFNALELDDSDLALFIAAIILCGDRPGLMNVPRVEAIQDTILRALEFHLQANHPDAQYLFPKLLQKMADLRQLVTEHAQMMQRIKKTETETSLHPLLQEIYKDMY
Outline: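 Inhibition of L165041-driven (300 nM final) PPARd signaling is scored in HEK293H UAS-bla cells. Exposure lasts 17 h at 37 C; beta-lactamase activity is then read by FRET substrate fluorescence after 2 h at room temperature.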

[13] = qHTS assay to identify small molecule agonists of the farnesoid-X-receptor (FXR) signaling pathway - cell viability counter screen (AID 743218); also: nearly all actives have a fitted effect of over 45% in size
Outline: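 Cytotoxicity counter-screen run in parallel, same wells: FXR-UAS-bla HEK 293T cells dosed 16 h at 37 C, viability read by CellTiter-Glo luminescence after 30 min at room temperature.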

[14] = qHTS assay to identify small molecule antagonists of the farnesoid-X-receptor (FXR) signaling pathway - cell viability counter screen (AID 743221; active = well fitted cell-killing curve with a large enough effect in the repeat runs, not every such curve was filed as active; also: nearly all actives have a fitted effect of over 50% in size)
Outline: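 FXR-UAS-bla HEK 293T cells were treated with test compounds plus chenodeoxycholic acid (50 uM final) for 16 h at 37 C. Cell viability in the same wells was then read as CellTiter-Glo luminescence after 30 min at room temperature.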

[15] = target: Vitamin D3 receptor (Homo sapiens) (UniProt P11473); test: qHTS assay to identify small molecule agonists of the vitamin D receptor (VDR) signaling pathway (AID 743222; calls by dose curve)
Chain of Vitamin D3 receptor (Homo sapiens) (P11473 whole entry, looked up): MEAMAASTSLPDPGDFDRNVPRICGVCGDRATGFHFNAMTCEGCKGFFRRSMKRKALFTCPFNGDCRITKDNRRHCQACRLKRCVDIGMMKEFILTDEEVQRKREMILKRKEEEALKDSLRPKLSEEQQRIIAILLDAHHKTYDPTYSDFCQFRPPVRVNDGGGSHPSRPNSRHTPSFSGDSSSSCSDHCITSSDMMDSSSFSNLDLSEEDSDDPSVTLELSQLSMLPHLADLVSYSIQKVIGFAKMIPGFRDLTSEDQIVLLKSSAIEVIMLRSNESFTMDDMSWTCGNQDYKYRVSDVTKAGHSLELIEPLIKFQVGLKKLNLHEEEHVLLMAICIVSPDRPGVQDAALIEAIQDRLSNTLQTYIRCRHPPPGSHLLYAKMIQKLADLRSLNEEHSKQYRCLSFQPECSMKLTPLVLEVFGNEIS
Outline: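 Quantitative HTS agonist-mode screen: compounds in DMSO were pin-transferred onto VDR-bla cells and incubated 16 h at 37C, 5% CO2. Reporter activity was detected with LiveBLAzer B/G FRET substrate after 2 h at room temperature.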

[16] = qHTS assay for small molecule activators of the heat shock response signaling pathway - cell viability counter screen (AID 743209); also: nearly all actives have a fitted effect of over 50% in size
Outline: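 First, HSE-bla HeLa cells were seeded at 1500 cells/well and kept overnight at 37 C. Next, compounds were pinned in and incubated 5 h. After the FRET substrate step, CellTiter-Glo was added and luminescence read 30 min later.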

[17] = target: Bile acid receptor (Homo sapiens) (UniProt Q96RI1); test: qHTS assay to identify small molecule agonists of the farnesoid-X-receptor (FXR) signaling pathway (AID 743220; active = well fitted activation curve with a large enough effect in the signal ratio in the repeat runs, not every such curve was filed as active; the % refers to the signal ratio)
Chain of Bile acid receptor (Homo sapiens) (Q96RI1 whole entry, looked up): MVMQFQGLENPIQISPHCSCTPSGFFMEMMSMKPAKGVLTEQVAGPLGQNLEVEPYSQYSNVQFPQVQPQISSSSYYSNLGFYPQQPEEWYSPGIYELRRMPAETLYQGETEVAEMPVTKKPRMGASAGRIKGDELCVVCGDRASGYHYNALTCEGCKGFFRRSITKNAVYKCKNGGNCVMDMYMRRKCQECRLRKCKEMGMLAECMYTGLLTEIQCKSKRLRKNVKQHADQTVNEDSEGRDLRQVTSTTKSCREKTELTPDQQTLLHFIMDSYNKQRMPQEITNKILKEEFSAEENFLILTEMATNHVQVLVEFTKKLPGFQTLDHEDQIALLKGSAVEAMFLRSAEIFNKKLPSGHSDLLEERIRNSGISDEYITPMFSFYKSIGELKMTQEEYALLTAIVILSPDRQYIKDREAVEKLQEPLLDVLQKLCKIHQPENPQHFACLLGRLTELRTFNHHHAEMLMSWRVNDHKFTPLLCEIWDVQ
Outline: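 Beta-lactamase reporter under UAS control in GeneBLAzer FXR HEK 293T cells (5000/well) measured with LiveBLAzer FRET substrate after 2 h at room temperature. Compound exposure lasted 16 h at 37C.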

[18] = target: Peroxisome proliferator-activated receptor delta (Homo sapiens) (UniProt Q03181); test: qHTS assay to identify small molecule agonists of the peroxisome proliferator-activated receptor delta (PPARd) signaling pathway (AID 743212; calls by dose curve)
Outline: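 GeneBLAzer UAS-bla HEK293H cells carrying a PPARδ construct were exposed to compounds at 37 °C. Beta-lactamase activity was read by FRET fluorescence after 2 h at room temperature with LiveBLAzer B/G substrate.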

[19] = target: Vitamin D3 receptor (Homo sapiens) (UniProt P11473); test: qHTS assay to identify small molecule antagonists of the vitamin D receptor (VDR) signaling pathway (AID 743223; active = well fitted inhibition curve with a large enough effect in the signal ratio in the repeat runs, not every such curve was filed as active; the % refers to the signal ratio)
Outline: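 VDR-bla cells were plated, incubated 4 h at 37C, then given compound and 1alpha,25-dihydroxyvitamin D3 (3 nM final). After 16 h at 37C, LiveBLAzer B/G FRET substrate was added for 2 h at room temperature and fluorescence read.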

[20] = target: Bile acid receptor (Homo sapiens) (UniProt Q96RI1); test: qHTS assay to identify small molecule antagonists of the farnesoid-X-receptor (FXR) signaling pathway (AID 743217; active = well fitted inhibition curve with a large enough effect in the signal ratio in the repeat runs, not every such curve was filed as active; the % refers to the signal ratio)
Outline: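 Antagonist mode against 50 uM (final) chenodeoxycholic acid stimulation in FXR-bla HEK 293T cells, 16 h at 37 °C. Inhibition detected as reduced beta-lactamase activity via LiveBLAzer B/G FRET fluorescence after 2 h at room temperature.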

Measured: Potency

COC(=O)c1ccccc1Cl
not listed: [16] | [17] | [18] | [19] | [20]
inactive: all other assays above

Cc1ccc2cccnc2c1
not listed: [7] | [10] | [12] | [18] | [19] | [20]
inactive: all other assays above

CC(=O)c1c(C)cc(C(C)(C)C)cc1C
not listed: [7] | [17] | [20]
inactive: all other assays above

O=C[C@@H](O)[C@H](O)[C@H](O)CO
not listed: [5] | [15] | [17] | [19] | [20]
inactive: all other assays above

CC(C)C(C)C
not listed: [10] | [14] | [15] | [17] | [19] | [20]
inactive: all other assays above

CCCOc1ccc(C(=O)OCCN(CC)CC)cc1N
active: [2] 1.33 µM
not listed: [7] | [14] | [17] | [20]
inactive: all other assays above

C=CC(=O)OCC[N+](C)(C)C
not listed: [7] | [11] | [18]
inactive: all other assays above

CCCCNCC
not listed: [7] | [9] | [15] | [17] | [19] | [20]
inactive: all other assays above

CCC(C)c1nccnc1OC (centres undefined)
not listed: [11] | [17] | [18] | [20]
inactive: all other assays above

O=C(O)CCCCCCCCCC(=O)O
not listed: [4] | [10] | [17] | [20]
inactive: all other assays above

CC(C)c1cc(C(C)C)cc(C(C)C)c1
not listed: [5] | [10] | [17] | [20]
inactive: all other assays above

COc1cnc(NS(=O)(=O)c2ccc(N)cc2)nc1
inactive: [1] | [2] | [3] | [4] | [6] | [7] | [8] | [9] | [10] | [11] | [14]

CNC(C)=O
not listed: [4] | [14] | [17] | [20]
inactive: all other assays above

CCO/C=C1\N=C(c2ccccc2)OC1=O
not listed: [5] | [15] | [17] | [18] | [19] | [20]
inactive: all other assays above

CCCC[O][Al]([O]CCCC)[O]CCCC
not listed: [4] | [8] | [12] | [19] | [20]
inactive: all other assays above

C[C@H]1COc2c(C3(N)CC3)c(F)cc3c(=O)c(C(=O)O)cn1c23
not listed: [4] | [17] | [20]
inactive: all other assays above

Cc1nc2ccc(Cl)cc2[nH]1
active: [2] 30.6 µM
not listed: [4] | [10] | [12] | [14] | [18]
inactive: all other assays above

NCC1CCC(C(=O)Oc2ccc(CCC(=O)O)cc2)CC1 (centres undefined)
not listed: [4] | [18] | [20]
inactive: all other assays above

COCCCOc1cc(C[C@@H](C[C@H](N)[C@@H](O)C[C@H](C(=O)NCC(C)(C)C(N)=O)C(C)C)C(C)C)ccc1OC
not listed: [4] | [12] | [15] | [17] | [18] | [19] | [20]
inactive: all other assays above

COc1cc(NS(=O)(=O)c2ccc(N)cc2)ncn1
not listed: [5] | [15] | [17] | [18] | [19] | [20]
inactive: all other assays above

CC/C=C/CCCCCCCCCCOC(C)=O
not listed: [5] | [6] | [14] | [17] | [20]
inactive: all other assays above

C[Si](C)(C)O[Si](O)(O)O
not listed: [5] | [9] | [12] | [15] | [18] | [20]
inactive: all other assays above

COC(=O)c1c(C)cc(O)c(C)c1O
not listed: [4] | [17] | [20]
inactive: all other assays above

CCCCCCCCCCCCCCCC/C=C/C1CC(=O)OC1=O (centres undefined)
not listed: [5] | [10] | [19]
inactive: all other assays above

c1coc(Cn2cccc2)c1
inactive: [1] | [2] | [3] | [4] | [6] | [8] | [16] | [10] | [11] | [20] | [13]

CC[N+](C)(CC)CC
not listed: [5] | [12] | [15] | [17] | [18] | [19]
inactive: all other assays above

CCCCOCCCC
not listed: [5] | [12] | [14] | [17] | [18] | [20]
inactive: all other assays above
